# From ChEMBL document CHEMBL1961873, “Compounds: GSK PKIS; Assays: Nanosyn kinase panel” (2012)
# Legend:
# [1] = target: Sphingosine kinase 1 (Homo sapiens) (UniProt Q9NYA1); conditions: at 1 µM;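 also: mean SPHK1 inhibition value reported from the GSK PKIS kinase panel screen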
# [2] = target: T1, Sphingosine kinase 2 (Homo sapiens) (UniProt Q9NRA0); conditions: at 0.1 µM
# T1 sequence (whole entry): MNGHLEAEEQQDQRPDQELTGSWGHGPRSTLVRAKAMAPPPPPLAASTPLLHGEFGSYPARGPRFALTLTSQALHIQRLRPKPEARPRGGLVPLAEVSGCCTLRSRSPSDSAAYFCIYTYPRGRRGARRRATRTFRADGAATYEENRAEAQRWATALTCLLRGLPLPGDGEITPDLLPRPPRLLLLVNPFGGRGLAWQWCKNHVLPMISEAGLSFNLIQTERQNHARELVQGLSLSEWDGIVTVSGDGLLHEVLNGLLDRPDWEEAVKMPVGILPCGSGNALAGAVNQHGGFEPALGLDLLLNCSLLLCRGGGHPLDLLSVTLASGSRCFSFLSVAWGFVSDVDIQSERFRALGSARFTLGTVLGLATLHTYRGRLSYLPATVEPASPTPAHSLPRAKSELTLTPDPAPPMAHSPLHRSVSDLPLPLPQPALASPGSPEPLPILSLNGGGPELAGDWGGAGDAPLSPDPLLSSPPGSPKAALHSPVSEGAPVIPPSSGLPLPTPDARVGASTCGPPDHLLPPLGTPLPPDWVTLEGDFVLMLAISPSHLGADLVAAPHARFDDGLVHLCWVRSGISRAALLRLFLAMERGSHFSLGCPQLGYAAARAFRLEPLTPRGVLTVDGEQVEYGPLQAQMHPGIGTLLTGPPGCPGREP
# [3] = target: T1, Sphingosine kinase 2 (Homo sapiens); conditions: at 1 µM
# [4] = target: Casein kinase II subunit alpha (Homo sapiens) (UniProt P68400); conditions: at 0.1 µM
# Casein kinase II subunit alpha (Homo sapiens), sequence (P68400 whole entry, looked up): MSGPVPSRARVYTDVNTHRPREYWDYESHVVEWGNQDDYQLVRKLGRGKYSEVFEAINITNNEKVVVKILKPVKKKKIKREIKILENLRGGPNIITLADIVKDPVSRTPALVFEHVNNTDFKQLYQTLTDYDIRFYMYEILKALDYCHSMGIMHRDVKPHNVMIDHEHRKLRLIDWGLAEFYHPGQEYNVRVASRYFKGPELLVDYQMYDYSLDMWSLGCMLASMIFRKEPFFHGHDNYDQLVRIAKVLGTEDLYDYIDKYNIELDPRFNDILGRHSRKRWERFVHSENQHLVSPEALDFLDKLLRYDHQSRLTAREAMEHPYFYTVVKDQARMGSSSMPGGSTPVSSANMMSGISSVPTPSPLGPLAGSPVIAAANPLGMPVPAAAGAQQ
# [5] = target: Casein kinase II subunit alpha (Homo sapiens) (UniProt P68400); conditions: at 1 µM
# [6] = target: T2, Inhibitor of nuclear factor kappa-B kinase subunit alpha (Homo sapiens) (UniProt O15111); conditions: at 0.1 µM
# T2 sequence (whole entry): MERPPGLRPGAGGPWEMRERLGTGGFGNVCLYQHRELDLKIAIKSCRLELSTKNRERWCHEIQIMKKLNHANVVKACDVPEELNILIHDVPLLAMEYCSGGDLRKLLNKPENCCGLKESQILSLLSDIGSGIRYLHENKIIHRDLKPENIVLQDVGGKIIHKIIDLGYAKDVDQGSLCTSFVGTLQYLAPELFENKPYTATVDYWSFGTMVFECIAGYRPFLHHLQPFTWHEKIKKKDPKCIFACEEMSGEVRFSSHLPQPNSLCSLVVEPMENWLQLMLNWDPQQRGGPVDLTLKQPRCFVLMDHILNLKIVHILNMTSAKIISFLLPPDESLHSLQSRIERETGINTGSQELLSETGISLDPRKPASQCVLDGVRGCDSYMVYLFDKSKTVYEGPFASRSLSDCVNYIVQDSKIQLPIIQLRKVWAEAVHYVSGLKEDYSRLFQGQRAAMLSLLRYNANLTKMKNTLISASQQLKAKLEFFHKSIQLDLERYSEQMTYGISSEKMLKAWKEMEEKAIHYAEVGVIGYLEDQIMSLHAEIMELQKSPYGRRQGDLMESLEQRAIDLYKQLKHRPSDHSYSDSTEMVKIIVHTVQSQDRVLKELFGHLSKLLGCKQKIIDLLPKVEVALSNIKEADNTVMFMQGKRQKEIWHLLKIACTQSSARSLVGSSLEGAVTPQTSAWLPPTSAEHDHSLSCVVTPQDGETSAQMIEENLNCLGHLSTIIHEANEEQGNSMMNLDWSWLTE
# [7] = target: T2, Inhibitor of nuclear factor kappa-B kinase subunit alpha (Homo sapiens); conditions: at 1 µM
# [8] = target: T3, Inhibitor of nuclear factor kappa-B kinase subunit beta (Homo sapiens) (UniProt O14920); conditions: at 0.1 µM
# T3 sequence (whole entry): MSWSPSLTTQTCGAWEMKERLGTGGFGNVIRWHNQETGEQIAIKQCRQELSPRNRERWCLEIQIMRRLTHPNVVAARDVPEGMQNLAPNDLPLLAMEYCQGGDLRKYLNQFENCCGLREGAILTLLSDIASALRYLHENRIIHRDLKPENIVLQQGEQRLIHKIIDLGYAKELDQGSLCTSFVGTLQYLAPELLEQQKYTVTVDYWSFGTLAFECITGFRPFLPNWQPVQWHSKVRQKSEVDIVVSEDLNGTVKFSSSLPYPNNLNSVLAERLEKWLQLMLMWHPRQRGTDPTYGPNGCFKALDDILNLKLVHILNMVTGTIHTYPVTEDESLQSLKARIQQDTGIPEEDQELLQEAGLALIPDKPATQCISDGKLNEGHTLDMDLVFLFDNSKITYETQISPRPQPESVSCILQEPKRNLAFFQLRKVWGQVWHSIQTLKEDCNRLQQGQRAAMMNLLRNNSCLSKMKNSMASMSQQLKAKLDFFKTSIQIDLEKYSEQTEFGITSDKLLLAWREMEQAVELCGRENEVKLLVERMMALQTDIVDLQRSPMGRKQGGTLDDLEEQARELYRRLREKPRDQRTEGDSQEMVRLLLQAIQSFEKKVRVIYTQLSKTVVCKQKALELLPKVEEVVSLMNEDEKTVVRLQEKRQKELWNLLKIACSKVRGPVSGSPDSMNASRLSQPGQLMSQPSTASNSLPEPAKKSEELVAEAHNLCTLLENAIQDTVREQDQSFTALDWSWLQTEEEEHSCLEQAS
# [9] = target: T3, Inhibitor of nuclear factor kappa-B kinase subunit beta (Homo sapiens); conditions: at 1 µM
# [10] = target: T4, Inhibitor of nuclear factor kappa-B kinase subunit epsilon (Homo sapiens) (UniProt Q14164); conditions: at 0.1 µM
# T4 sequence (whole entry): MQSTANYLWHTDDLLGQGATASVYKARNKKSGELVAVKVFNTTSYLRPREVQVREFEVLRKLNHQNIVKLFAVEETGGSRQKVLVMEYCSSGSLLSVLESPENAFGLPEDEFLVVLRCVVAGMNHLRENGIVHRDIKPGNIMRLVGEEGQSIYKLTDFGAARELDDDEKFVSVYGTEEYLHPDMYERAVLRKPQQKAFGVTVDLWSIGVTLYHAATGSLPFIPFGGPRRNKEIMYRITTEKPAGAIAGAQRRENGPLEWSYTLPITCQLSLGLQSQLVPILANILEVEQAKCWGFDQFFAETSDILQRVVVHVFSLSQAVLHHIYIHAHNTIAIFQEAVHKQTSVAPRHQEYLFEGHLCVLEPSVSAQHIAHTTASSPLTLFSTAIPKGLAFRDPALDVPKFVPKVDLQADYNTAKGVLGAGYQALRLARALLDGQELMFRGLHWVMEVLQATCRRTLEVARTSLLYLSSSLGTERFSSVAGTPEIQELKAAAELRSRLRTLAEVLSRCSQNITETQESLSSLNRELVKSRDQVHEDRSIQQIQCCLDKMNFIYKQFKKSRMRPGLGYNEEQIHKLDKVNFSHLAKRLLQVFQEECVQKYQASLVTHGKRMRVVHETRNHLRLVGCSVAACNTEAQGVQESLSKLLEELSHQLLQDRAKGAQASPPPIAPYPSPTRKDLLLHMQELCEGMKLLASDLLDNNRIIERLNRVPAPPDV
# [11] = target: T4, Inhibitor of nuclear factor kappa-B kinase subunit epsilon (Homo sapiens); conditions: at 1 µM
# [12] = target: T5, Serine/threonine-protein kinase Nek1 (Homo sapiens) (UniProt Q96PY6); conditions: at 0.1 µM
# T5 sequence (whole entry): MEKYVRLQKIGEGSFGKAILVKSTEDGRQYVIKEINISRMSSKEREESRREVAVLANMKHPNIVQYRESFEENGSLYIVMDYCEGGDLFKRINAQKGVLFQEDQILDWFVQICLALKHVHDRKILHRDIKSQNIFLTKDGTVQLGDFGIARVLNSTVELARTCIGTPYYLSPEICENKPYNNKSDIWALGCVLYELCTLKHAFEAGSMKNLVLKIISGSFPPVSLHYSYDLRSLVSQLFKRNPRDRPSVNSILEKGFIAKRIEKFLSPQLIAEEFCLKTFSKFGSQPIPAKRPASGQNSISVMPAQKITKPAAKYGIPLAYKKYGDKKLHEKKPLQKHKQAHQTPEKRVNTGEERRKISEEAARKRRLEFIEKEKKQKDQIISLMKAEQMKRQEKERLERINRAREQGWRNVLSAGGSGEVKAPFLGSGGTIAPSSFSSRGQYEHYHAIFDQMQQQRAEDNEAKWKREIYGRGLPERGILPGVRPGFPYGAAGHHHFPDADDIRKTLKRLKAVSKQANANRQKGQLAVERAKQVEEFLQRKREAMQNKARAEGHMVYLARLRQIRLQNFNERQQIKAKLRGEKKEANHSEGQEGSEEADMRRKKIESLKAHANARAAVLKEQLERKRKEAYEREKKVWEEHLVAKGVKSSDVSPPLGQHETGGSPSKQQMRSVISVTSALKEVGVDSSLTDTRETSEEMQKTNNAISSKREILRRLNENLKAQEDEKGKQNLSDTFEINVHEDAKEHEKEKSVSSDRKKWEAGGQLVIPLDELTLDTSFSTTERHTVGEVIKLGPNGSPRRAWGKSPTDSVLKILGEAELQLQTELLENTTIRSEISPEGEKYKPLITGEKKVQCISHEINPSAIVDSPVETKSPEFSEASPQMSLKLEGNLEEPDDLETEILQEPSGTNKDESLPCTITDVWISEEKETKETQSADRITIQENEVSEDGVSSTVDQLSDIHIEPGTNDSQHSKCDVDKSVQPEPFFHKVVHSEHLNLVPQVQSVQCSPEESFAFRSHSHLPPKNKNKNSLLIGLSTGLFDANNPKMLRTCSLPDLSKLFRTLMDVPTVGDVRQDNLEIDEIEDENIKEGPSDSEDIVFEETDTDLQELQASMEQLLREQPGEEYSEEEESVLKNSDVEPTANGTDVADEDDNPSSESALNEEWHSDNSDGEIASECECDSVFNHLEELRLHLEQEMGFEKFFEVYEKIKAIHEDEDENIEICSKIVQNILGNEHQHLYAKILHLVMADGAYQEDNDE
# [13] = target: T5, Serine/threonine-protein kinase Nek1 (Homo sapiens); conditions: at 1 µM
# [14] = target: T6, Serine/threonine-protein kinase Nek2 (Homo sapiens) (UniProt P51955); conditions: at 0.1 µM
# T6 sequence (whole entry): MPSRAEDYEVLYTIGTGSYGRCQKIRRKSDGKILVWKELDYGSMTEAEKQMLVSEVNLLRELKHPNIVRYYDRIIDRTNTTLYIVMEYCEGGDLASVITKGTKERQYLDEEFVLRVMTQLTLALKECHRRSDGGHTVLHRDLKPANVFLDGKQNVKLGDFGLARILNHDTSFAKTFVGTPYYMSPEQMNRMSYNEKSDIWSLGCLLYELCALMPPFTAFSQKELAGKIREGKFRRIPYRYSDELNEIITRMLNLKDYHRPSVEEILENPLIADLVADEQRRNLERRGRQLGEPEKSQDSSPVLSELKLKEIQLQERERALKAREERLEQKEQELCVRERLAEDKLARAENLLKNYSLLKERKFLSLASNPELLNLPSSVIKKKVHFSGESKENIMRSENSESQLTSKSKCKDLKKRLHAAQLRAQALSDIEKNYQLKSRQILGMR
# [15] = target: T6, Serine/threonine-protein kinase Nek2 (Homo sapiens); conditions: at 1 µM
# [16] = target: Serine/threonine-protein kinase Nek6 (Homo sapiens) (UniProt Q9HC98); conditions: at 0.1 µM
# Serine/threonine-protein kinase Nek6 (Homo sapiens), sequence (Q9HC98 whole entry): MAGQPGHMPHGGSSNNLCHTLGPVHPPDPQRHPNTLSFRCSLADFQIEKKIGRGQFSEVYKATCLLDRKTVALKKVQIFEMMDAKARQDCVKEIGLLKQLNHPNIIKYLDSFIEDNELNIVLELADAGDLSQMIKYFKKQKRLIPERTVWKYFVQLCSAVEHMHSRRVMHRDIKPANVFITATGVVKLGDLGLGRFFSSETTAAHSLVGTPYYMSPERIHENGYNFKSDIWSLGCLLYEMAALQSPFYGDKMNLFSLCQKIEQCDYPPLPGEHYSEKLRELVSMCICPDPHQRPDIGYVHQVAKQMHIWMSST
# [17] = target: Serine/threonine-protein kinase Nek6 (Homo sapiens) (UniProt Q9HC98); conditions: at 1 µM
# [18] = target: Serine/threonine-protein kinase Nek7 (Homo sapiens) (UniProt Q8TDX7); conditions: at 0.1 µM
# Serine/threonine-protein kinase Nek7 (Homo sapiens), sequence (Q8TDX7 whole entry, looked up): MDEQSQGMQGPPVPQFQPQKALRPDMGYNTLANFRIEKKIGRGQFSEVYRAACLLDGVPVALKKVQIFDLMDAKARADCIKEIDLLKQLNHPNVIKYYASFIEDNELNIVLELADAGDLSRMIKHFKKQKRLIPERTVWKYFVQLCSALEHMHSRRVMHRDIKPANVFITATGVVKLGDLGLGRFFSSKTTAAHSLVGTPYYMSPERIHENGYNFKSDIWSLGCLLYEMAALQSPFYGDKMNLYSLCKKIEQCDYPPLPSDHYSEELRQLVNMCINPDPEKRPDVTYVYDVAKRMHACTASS
# [19] = target: Serine/threonine-protein kinase Nek7 (Homo sapiens) (UniProt Q8TDX7); conditions: at 1 µM
# [20] = target: T7, Serine/threonine-protein kinase Nek9 (Homo sapiens) (UniProt Q8TD19); conditions: at 0.1 µM;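 also: reported value is the mean percent inhibition of NEK9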
# T7 sequence (whole entry): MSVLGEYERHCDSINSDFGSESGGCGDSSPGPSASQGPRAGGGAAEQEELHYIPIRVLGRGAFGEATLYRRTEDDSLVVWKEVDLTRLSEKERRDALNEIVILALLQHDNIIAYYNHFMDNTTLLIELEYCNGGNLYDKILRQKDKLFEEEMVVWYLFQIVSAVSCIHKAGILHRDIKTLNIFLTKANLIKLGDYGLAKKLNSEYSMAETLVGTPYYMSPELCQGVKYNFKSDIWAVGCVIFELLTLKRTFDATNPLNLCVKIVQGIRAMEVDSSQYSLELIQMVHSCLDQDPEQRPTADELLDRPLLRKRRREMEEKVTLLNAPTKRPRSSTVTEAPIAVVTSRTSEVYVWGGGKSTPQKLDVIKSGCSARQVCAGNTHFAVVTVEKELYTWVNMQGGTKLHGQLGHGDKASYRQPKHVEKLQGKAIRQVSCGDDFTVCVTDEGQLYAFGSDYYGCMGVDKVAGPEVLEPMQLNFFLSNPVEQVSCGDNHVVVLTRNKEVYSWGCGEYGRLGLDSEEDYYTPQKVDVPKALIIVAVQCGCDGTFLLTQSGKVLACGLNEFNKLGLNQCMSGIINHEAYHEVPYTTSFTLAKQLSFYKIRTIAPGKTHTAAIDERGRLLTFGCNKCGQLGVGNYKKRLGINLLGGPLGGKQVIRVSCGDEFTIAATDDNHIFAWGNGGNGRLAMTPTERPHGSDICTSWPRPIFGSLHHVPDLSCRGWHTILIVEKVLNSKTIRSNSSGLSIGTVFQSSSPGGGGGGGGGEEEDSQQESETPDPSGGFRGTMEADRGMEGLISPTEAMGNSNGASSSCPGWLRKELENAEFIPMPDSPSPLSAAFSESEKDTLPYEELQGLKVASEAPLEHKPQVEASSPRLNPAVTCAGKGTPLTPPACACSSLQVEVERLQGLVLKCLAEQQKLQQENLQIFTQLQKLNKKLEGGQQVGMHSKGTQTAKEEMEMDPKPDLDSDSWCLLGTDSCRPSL
# Sphingosine kinase 1 (Homo sapiens), sequence (Q9NYA1 whole entry): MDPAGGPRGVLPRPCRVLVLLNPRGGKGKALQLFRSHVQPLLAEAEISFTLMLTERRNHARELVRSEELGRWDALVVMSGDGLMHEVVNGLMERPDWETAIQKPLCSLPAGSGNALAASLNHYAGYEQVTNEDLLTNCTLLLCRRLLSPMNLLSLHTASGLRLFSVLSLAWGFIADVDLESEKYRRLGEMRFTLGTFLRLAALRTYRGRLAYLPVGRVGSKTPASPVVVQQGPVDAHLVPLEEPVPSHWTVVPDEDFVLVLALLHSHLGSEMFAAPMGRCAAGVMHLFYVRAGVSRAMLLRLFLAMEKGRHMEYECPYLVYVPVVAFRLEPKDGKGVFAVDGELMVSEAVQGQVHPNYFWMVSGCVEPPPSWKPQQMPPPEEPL
compound,measurement,setting,value
COc1ccc(C2=C(N3CCc4ccccc43)C(=O)NC2=O)cc1,inhibition,[1],-5.21%
same,inhibition,[2],0.83%
same,inhibition,[3],0.21%
same,inhibition,[4],5.6%
same,inhibition,[5],6.96%
same,inhibition,[6],9.04%
same,inhibition,[7],6.68%
same,inhibition,[8],6.54%
same,inhibition,[9],3.83%
same,inhibition,[10],13.5%
same,inhibition,[11],19.1%
same,inhibition,[12],2.77%
same,inhibition,[13],5.54%
same,inhibition,[14],5.3%
same,inhibition,[15],6.47%
same,inhibition,[16],2.74%
same,inhibition,[17],1.65%
same,inhibition,[18],3.11%
same,inhibition,[19],3.74%
same,inhibition,[20],11.3%
